We go through 44 molecules from PubChem BioAssay AID2685 (National Center for Advancing Translational Sciences (NCATS), 2010).

Molecules are shown by their SMILES. The whole screen tested about 320,000 compounds, of which about 2,100 (0.66%) were called active. Inconclusive results (about 53%) are left out. The call rests on the fitted dose curve; in most records, active means well fitted inhibition curve with a large enough effect in the signal ratio, with a control signal flat (not every such curve was filed as active); inconclusive means small, poorly fitted or top-dose-only effect, or effect the other way, or a change in a side signal; inactive means flat fitted curve, though single readings scatter; the % refers to the signal ratio. For the sample, actives were picked, then their nearest neighbours and some compounds at random.
Potency means the concentration at half of the fitted maximal effect.

The experiment is described as follows: qHTS Assay for Lipid Storage Modulators in Drosophila S3 Cells.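 On cell number change: cells counted by Cell Tracker Red CMTPX staining in the red channel.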 On lipid storage change, negative = inhibition: on the % scale 0 is the no-effect control and ±100 the full control effect. The conditions noted are these: BODIPY lipid droplet fluorescence, 18-24 h, cells fed with added oleic acid; cell number change: measured here: cell count max response; series mostly up to 46.1 µM. The method, boiled down: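 Drosophila S3 cells loaded with oleic acid (400 uM, as added) and compounds at several concentrations; lipid droplets imaged by 488-nm laser-scanning cytometry, 500–530 nm intensity and object ratio to cell channel. Percent activity normalized to 20 uM Triacsin C.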
(In general: qHTS replaces the single test concentration by a dilution series.)
`COc1cc(NC(=O)CSc2nnnn2C2CCCC2)cc(OC)c1`: the Potency entry was “inactive” and the cell number change amounted to 5.13%.
As to `Cc1nc(N)nc(Nc2ccc(Cl)cc2)c1Br`, the Potency entry is “inactive” and the cell number change came to 17.2%.
For `O=C(Nc1ccc(NC(=O)c2cccc([N+](=O)[O-])c2)cc1)c1cccc([N+](=O)[O-])c1`, the Potency result is “inactive” and the cell number change is -4.74%.
On to `Cc1ccc(S(=O)(=O)NC(CC(=O)n2nc(C)cc2C)c2ccccc2)cc1` (stereo not drawn), for which the Potency result was “inactive”.
Regarding `COc1ccc(NC(=O)Nc2nnc(Cc3ccc(F)cc3)s2)cc1`, the Potency result is “inactive” and the cell number change was -7.21%.
The corresponding values for `Cn1nnc(NC(=O)c2ccccc2)n1` are “inactive” and -11.2%.
On to `COc1ccc(CNC(=O)CSc2n[nH]c(N)n2)cc1`, for which the Potency entry was “inactive” and the cell number change is 2.63%.
For the molecule `O=[N+]([O-])c1ccccc1S(=O)(=O)N1CCCCC1`, the Potency is 3.66 µM (active).
Consider `COC(=O)C1Cc2c([nH]c3ccccc23)CN1C(C)=O` (stereo not drawn), for which the Potency entry is “inactive” and the cell number change turned out to be 2.42%.
For `Cc1ccc2c(CN3CCN(Cc4ccccc4)CC3)cc(=O)oc2c1` the same measures were “inactive” and 22.5%.
`COc1cccc(C2=NOC(C(=O)Nc3ccc(OC)c(OC)c3)C2)c1` (stereo not drawn): the Potency is 11.6 µM (active).
With `CC(NC(=O)CCl)c1ccc(Cl)c(Cl)c1` (stereo not drawn), the Potency was 23.1 µM (active) and the cell number change is -24.5%.
For `O=C(NC1CCCC1)C1CCC(=O)N1C1CCCCC1` (stereo not drawn), the Potency entry is “inactive” and the cell number change is 1.84%.
The corresponding values for `Cc1cc(C)c(NC(=S)N2CCC(N(C)CC3CCCO3)CC2)c(C)c1` (stereo not drawn) are 25.9 µM (active) and 6.74%.
Regarding `O=C(COC(=O)C1CCC(=O)N1)Nc1ccc(Cl)cc1Cl` (stereo not drawn), the Potency result is “inactive” and the cell number change is -17%.
The corresponding values for `O=C(Cn1nnc2ccccc21)OCC(=O)c1ccccc1` are “inactive” and -10.5%.
For `CC(=O)OCC1=C(C(=O)O)N2C(=O)C(NC(=O)c3ccc(COc4ccc(Cl)cc4)o3)C2SC1` (stereo not drawn) the same measures were “inactive” and 12.1%.
For `Fc1ccc(C2c3[nH]c4ccccc4c3CCN2Cc2cccn2-c2ncccn2)cc1` (stereo not drawn) the same measures were “inactive” and 1.18%.
As to `COc1ccc(C(=O)O)cc1S(=O)(=O)Nc1cc(Cl)ccc1N1CCOCC1`, the Potency result was “inactive” and the cell number change worked out at 11.4%.
The corresponding values for `Cc1ccc(NC(=O)c2cccs2)cc1` are “inactive” and 20.8%.
The corresponding values for `CCCNc1nc(C)cc(-c2cc(C(=O)NCc3ccccc3)on2)n1` are “inactive” and 1.8%.
For `O=C(CN1CCN(c2ccccc2O)CC1)Nc1cc(S(=O)(=O)N2CCCC2)ccc1Cl` the same measures were 0.259 µM (active) and -12.2%.
For the molecule `O=C(COC(=O)c1ccccc1Nc1ccccc1)NCc1ccccc1Cl`, the Potency entry is “inactive” and the cell number change is -4.27%.
Take `COc1cccc(C(=O)Nc2ccc(C3CC3(Cl)Cl)cc2)c1` (stereo not drawn): the lipid storage change, negative = inhibition was 15.6% [at 9.22 µM] (inactive).
As to `Cc1ccccc1CN1CCNC1=O`, the Potency result is “inactive”.
As for `CN1C(=O)C(=C2CCCCCC2)SC1=S`, the Potency entry was “inactive” and the cell number change is -2.61%.
For `CN(CC(=O)Nc1ccc(F)cc1)C(=O)c1ccc(N2C(=O)CCC2=O)cc1` the same measures were “inactive” and 5.41%.
For `Cc1ccc(-n2ncc(C(=O)N3CCN(C(=O)c4ccco4)CC3)c2-n2cccc2)cc1` the same measures were “inactive” and -13.4%.
For `O=c1nc(/C=C/c2ccccc2C(F)(F)F)cc(C(F)(F)F)[nH]1` the same measures were 0.517 µM (active) and -22.9%.
For the molecule `CCN(CC)CCCNc1oc(-c2ccc(OC)c(OC)c2)nc1C#N`, the Potency result is “inactive” and the cell number change is 24.5%.
`COc1cccc(C(=O)NCc2nnc(SCC(=O)Nc3nccs3)n2-c2cccc(C)c2)c1`: the Potency result is “inactive” and the cell number change is -7.27%.
For `Cc1cc(-c2nnc(CCC(=O)N(C)CCc3ccccc3)o2)no1` the same measures were “inactive” and 4.46%.
For `CCCCCNC(=O)c1cccnc1SCC(=O)Nc1ccccc1OC` the same measures were “inactive” and -0.809%.
The corresponding values for `CS(=O)(=O)N(CC(=O)Nc1cccc([N+](=O)[O-])c1)c1cccc(F)c1` are “inactive” and -2.63%.
Take `COc1cc(CC(=O)OCC(=O)Nc2ccc(S(=O)(=O)N3CCCC3)cc2)cc(OC)c1OC`: the Potency entry is “inactive” and the cell number change is -19.3%.
The corresponding values for `CC1CN(c2nc3ccccc3nc2SCC(=O)Nc2ccc(F)cc2)CC(C)O1` (stereo not drawn) are 20.6 µM (active) and 22.5%.
For `COc1ccc(S(=O)(=O)N2CCOC2CNC(=O)C(=O)NCc2ccncc2)cc1` (stereo not drawn), the Potency result is “inactive” and the cell number change was determined as -15.1%.
For `O=C(Cn1nnc(-c2ccc(OCc3ccccc3F)cc2)n1)N1CCOCC1` the same measures were “inactive” and -16.4%.
`CCN(CC)C(=O)c1ccc(-c2cccs2)s1`: the Potency entry is “inactive” and the cell number change turned out to be 3.13%.
Consider `CCC(=O)NC(=S)Nc1ccc(NC(=O)c2ccc(Br)o2)cc1`, for which the cell number change is -10.2% and the lipid storage change, negative = inhibition is -15.2% [at 9.22 µM] (inactive).
Turning to `CCOC(=O)C1=C(C)NC(C)=C(C(=O)OCC)C1C`, the Potency entry is “inactive” and the cell number change is 8.56%.
Take `Cc1cc(-c2ccc(S(=O)(=O)N3CCN(c4ccc(F)cc4)CC3)s2)on1`: the Potency result is “inactive” and the cell number change was 5.9%.
For `CCN(CC)CCNC(=O)c1ccc(NC(=O)c2ccc(F)cc2F)cc1` the same measures were “inactive” and 0.662%.
For `CSc1ncc2c(n1)-c1cc(C)ccc1SC2` the same measures were “inactive” and -11.4%.
